According to PubChem BioAssay AID2314 (National Center for Advancing Translational Sciences (NCATS), 2010):
Where “and” joins values, the source holds several entries; their conditions need not be identical. Equal entries are not always repeated. Among all 300,000 compounds or so, about 37,000 (12%) were called active. This is one part of a sample in which actives are shown more often than they occur. A number with no mark means an inactive call. No stated cut-off is given here; in the data, active means max response mostly above about 13% (no sharp cut-off); inactive means mostly below about 14%.

Test: Cycloheximide Counterscreen for Small Molecule Inhibitors of Shiga Toxin; further: read at 38.3 µM for the half of the compounds with a filed dose; 0% is about no effect
Details: cell reporter, cycloheximide protein synthesis inhibition counterscreen; stronger effect = higher value

Row | Compound | max response
1 | O=C(NCC1CCCO1)C1CCN(C2CCN(C(=O)C3CCCCC3)CC2)CC1 (stereo unspecified) | -2.3%
2 | COc1ccc(F)c(-c2nc(CN3CCC(c4ccccc4)CC3)c(C)o2)c1 | -1.94%
3 | COC(=O)c1sc(NC(=S)NC(=O)c2ccc(C)cc2)nc1C | 9.32%
4 | CCc1ccc(NC(=O)N2CCN(c3ccccc3)CC2)cc1 | 12%
5 | CCCN1CCC(=O)N(C(CSc2ccc(OC)cc2)Cc2ccccc2)CC1 (stereo unspecified) | 6.9%
6 | CCOc1cc(C)c(S(=O)(=O)NCc2ccccn2)cc1C | -2.56%
7 | Nc1nc(NCc2ccccc2)n(-c2ccccc2)n1 | -3.49%
8 | CC(C)(CCl)C(=O)Nc1ccc(Sc2ccc(F)cc2)cc1 | 31% (active)
9 | O=C(Nc1cccc(Cl)c1)c1cncn1-c1ccc(F)cc1 | 6.32%
10 | N[C@@H](Cc1ccccc1)C(=O)N1CCC(C(=O)NCC(=O)Nc2ccc(F)cc2)CC1 | 10.8%
11 | COc1ccccc1N1CC(C(=O)Nc2nnc(SCC(=O)NC(C)C)s2)CC1=O (stereo unspecified) | -0.494%
12 | COc1ccc(C(=O)NC(=S)Nc2ccccc2N2CCN(S(C)(=O)=O)CC2)cc1OC | -0.375%
13 | Cc1ccc(-c2nc(-c3ccncc3)no2)c(C)c1 | 43.8% (active)
14 | CSc1cccc(NC(=O)CSc2ccccc2)c1 | 39.6% (active)
15 | CC(NC(=O)COC(=O)c1ccc2c(c1)OCO2)c1ccccc1 (stereo unspecified) | 7.94%
16 | C=CCn1c(=NC(=O)c2cccs2)sc2cc(NC(C)=O)ccc21 | 16.5% (active)
17 | CCC1OC(c2ccc([N+](=O)[O-])cc2)=Nc2ccccc21 (stereo unspecified) | -5.5%
18 | CCOc1ccccc1N1CCN(C(=O)c2ccc3[nH]c(C)c(C)c3c2)CC1 | -2.02%
19 | Cc1ccc(N/N=C2\COC(C)(C)CC2=O)cc1 | 73.1% (active)
20 | C=CC(COCc1ccccc1)N(Cc1ccccc1)S(=O)(=O)c1ccccc1Br (stereo unspecified) | -2.35% and 5.45%
21 | O=C(NCc1ccco1)C1CCCN1S(=O)(=O)c1ccccc1C(F)(F)F (stereo unspecified) | -2.95%
22 | COc1cccc(CNS(=O)(=O)c2cc3c(cc2C)n(C)c(=O)c(=O)n3C)c1 | -2.63%
23 | COc1ccc(NC(=O)c2ccc(C#CC(C)(C)O)cc2)cc1 | 29.4% (active)
24 | COc1ccc(Cl)cc1NC(=O)CCS(=O)(=O)c1ccc(Br)cc1 | -3.81%
25 | O=C(Nc1nc(-c2ccc(-c3ccccc3)cc2)cs1)c1cnccn1 | 35.3% (active)
26 | O=C(O)c1ccc(S(=O)(=O)N2CCC(Cc3ccccc3)CC2)cc1 | -8.01%
